Results from PubChem BioAssay (NCATS).
A number with no mark means an inactive call. Records with an inconclusive call do not appear. A call without a number means that no potency is given here. Calls of active or inactive are those of the source. Unless noted, calls follow the shape of the dose curve; as a rule, active = well fitted curve in the direction sought with a large enough effect; inconclusive = small, poorly fitted or top-dose-only effect, or another doubt; inactive = no such curve, though single readings can be large; an effect the other way counts as inactive or inconclusive.

Assays:
[1] = biological target: Rap guanine nucleotide exchange factor 3 (Homo sapiens) (UniProt O95398); test: Confirmatory qHTS for antagonist of cAMP-regulated guanine nucleotide exchange factor 3 (EPAC1) (AID 1645880); details: EPAC1 Rap1B-BODIPY-GDP exchange, fluorescence; activity, negative = inhibition: at 115 µM (top of the series); also: nearly all actives have a fitted effect of over 55% in size; also: potency is read from the fitted curve at half-maximal effect
Outline: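 Released BODIPY-GDP fluoresces less than Rap1-bound BODIPY-GDP; the signal is followed at 480/540 nm at 5-min intervals over 30 min, after 5 min at room temperature. Reactions contain 100 nM EPAC1, 250 nM RAP1B-BODIPY-GDP and 50 uM GDP; results are normalized to ATA and DMSO.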

[2] = biological target: Rap guanine nucleotide exchange factor 4 (Homo sapiens) (UniProt Q8WZA2); test: Confirmatory qHTS for agonist of cAMP-regulated guanine nucleotide exchange factor 4 (EPAC2) (AID 1645884);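 also: nucleotide exchange releases bodipy-GDP from Rap1 and this lowers its fluorescence; nearly all actives have a fitted effect of over 65% in size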; also: potency is read from the fitted curve at half-maximal effect
[3] = biological target: Rap guanine nucleotide exchange factor 3 (Homo sapiens) (UniProt O95398); test: Counterscreen qHTS for antagonist of cAMP-regulated guanine nucleotide exchange factor 3 (EPAC1) (AID 1645888)
Outline: (§1)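 Rap1B–BODIPY-GDP (250 nM) with 50 uM GDP; compounds pin-transferred to 9.74 nM–152 uM final (activator) or from 7.32 nM upwards (inhibitor). Fluorescence Ex/Em 480/540 nm read at 5 and 30 min, then after adding cAMP or buffer, at room temperature.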

[4] = biological target: Rap guanine nucleotide exchange factor 3 (Homo sapiens) (UniProt O95398); test: Counterscreen qHTS for agonist of cAMP-regulated guanine nucleotide exchange factor 3 (EPAC1) (AID 1645889); also: nearly all actives have a fitted effect of over 40% in size; also: potency is read from the fitted curve at half-maximal effect
Outline: as §1

[5] = biological target: Rap guanine nucleotide exchange factor 4 (Homo sapiens) (UniProt Q8WZA2); test: Confirmatory qHTS for antagonist of cAMP-regulated guanine nucleotide exchange factor 4 (EPAC2) (AID 1645885); also: nearly all actives have a fitted effect of over 25% in size; also: potency is read from the fitted curve at half-maximal effect
[6] = biological target: Lysosomal acid glucosylceramidase (Homo sapiens) (UniProt P04062); test: Glucocerebrosidase-p2 (AID 348; in the data active = potency below about 10 µM; also: potency is read from the fitted curve at half-maximal effect); details: purified GBA, blue fluorogenic substrate, 40 min
Outline: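 Normal human glucocerebrosidase (0.2 nM) with blue fluorogenic substrate (80 uM final) in citrate/phosphate pH 5.9 with 10mM sodium taurocholate, 0.01% tween-20; 40 min RT, NaOH/glycine stop; fluorescence Ex 365/Em 440; AC50 from a titration from 0.6 nM upwards.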

[7] = AP1 Signaling Pathway (AID 357; active = well fitted curve in either direction with a large enough effect, not every such curve was filed as active;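 also: ME-180 reporter cells stimulated with EGF at its EC50 level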); details: ME-180 AP-1-bla reporter, EGF-induced, beta-lactamase ratio, 5 h; at 7.69 µM (top of the series) unless noted
Outline: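 In this screen, ME-180 cells in Opti-MEM with 0.5% dialyzed FBS received EC50 EGF and compound titrations for 5 h. AP-1 reporter beta-lactamase was detected via CCF4 ratio, giving AC50 for positive and negative modulators.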

[8] = biological target: Cytochrome P450 1A2 (Homo sapiens) (UniProt P05177); test: p450-cyp1a2 (AID 410; calls by dose curve; also: potency is read from the fitted curve at half-maximal effect)
Outline: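 Read-out is luminescence from luciferin produced by CYP1A2 demethylation of Luciferin-ME (100uM, at Km). Detection reagent stopped the 60 min NADPH-dependent reaction; signals were normalized to 57 uM furafylline.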

[9] = NFAT Signaling Pathway (AID 444; active = well fitted curve in either direction with a large enough effect, not every such curve was filed as active;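 also: carbachol stimulus at about its EC50 of 1 µM final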); details: Jurkat NFAT-bla M1, carbachol, beta-lactamase ratio, 5 h; at 7.69 µM (top of the series) unless noted
Outline: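 Jurkat cells with NFAT-driven β-lactamase reporter and co-expressed M1 receptor, stimulated with carbachol (final 1 uM, ~EC50), compound titration, 5 h at 37 °C. CCF4 loaded 1 h at RT; 460/530 nm ratio gave %activity and AC50.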

[10] = Stat Signaling Pathway (AID 446; active = well fitted curve in either direction with a large enough effect, not every such curve was filed as active;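 also: ME-180 cervical cancer cells given 40 pM IL-6 alongside compound; SIE-controlled beta-lactamase reporter measured as 460/530 nm FRET emission ratio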)
Outline: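 Overnight-plated ME-180 cells bearing a STAT Inducible Element beta-lactamase reporter; 5 h co-exposure to compound and 40 pM IL-6; values normalized to 300 pM IL-6 and 125 nM JAK inhibitor controls.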

[11] = biological target: Mitogen-activated protein kinase 10 (Mus musculus) (UniProt Q61831); test: JNK3 AlphaScreen Assay (AID 530; active = well fitted curve in either direction with a large enough effect, not every such curve was filed as active;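 also: kinase came from lysate of stimulated human HepG2 cells; signal reports phosphorylation of biotinylated GST-cJun 1-79 at Ser73 with 10 µM ATP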)
Outline: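 HepG2 lysate (IL-1b/TNFa pre-activated) + biotin-GST-cJun 1-79 + anti-pSer73 cJun; cpd titration, 15 min RT; ATP 10 uM start; Tris pH 7.6, MgCl2, DTT, vanadate; beads in EDTA buffer; AlphaScreen.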

[12] = biological target: 3',5'-cyclic-AMP phosphodiesterase 4B (Homo sapiens) (UniProt Q07343); test: qHTS Assay for Inhibitors of PDE-IV (AID 607; active = well fitted activation curve with a large enough effect in the main read-out, with a control signal flat, not every such curve was filed as active)
Outline: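 Live HEK293 cells with a modified cyclic nucleotide-gated (CNG) channel report intracellular cAMP via membrane-potential dye fluorescence (ex 535/em 590 nm). Endogenous PDE-IV was targeted. Compounds were tested at up to 22.9 uM final; RO 20-1724 100 uM served as control.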

[13] = biological target: Cytochrome P450 3A4 (Homo sapiens) (UniProt P08684); test: qHTS Assay for Activators of Cytochrome P450 3A4 (AID 885); also: nearly all actives have a fitted effect of over 65% in size
Outline: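 Using 20nM recombinant human CYP3A4 in potassium phosphate (200mM), substrate Luciferin-PPXE at 25uM, luminescent luciferin detection followed a 60-min RT NADPH reaction; data scaled to 57 uM ketoconazole.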

[14] = qHTS Assay for Identification of Small Molecule Agonists for Hypoxia Response Element Signaling Pathway (AID 914; active = well fitted activation curve with a large enough effect in the signal ratio, with a control signal flat, not every such curve was filed as active; the % refers to the signal ratio); details: ME-180 (cervical carcinoma) HRE-bla reporter, beta-lactamase ratio, CoCl2, 17 h; activation: hits give high values
Outline: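 A beta-lactamase reporter under hypoxia response element control in ME-180 cells served as the system. Compound titrations plus EC50 CoCl2 ran 17 h at 37 degrees Celsius; AC50 values were fitted from %Activity.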

[15] = biological target: Tumor susceptibility gene 101 protein (Homo sapiens) (UniProt Q99816); test: qHTS Assay for Iinhibitors of HIV-1 Budding by Blocking the Interaction of PTAP/TSG101: Hit Validation (AID 651600); also: potency is read from the fitted curve at half-maximal effect; nearly all actives have a fitted effect of over 70% in size
Outline: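 FITC-PTAP peptide (50 nM final) binding to Tsg101 binding domain (10 uM final) was measured by polarization after 20 min at r.t. with compounds, in 10 mM HEPES pH 7.5 buffer with 0.15 M NaCl and 0.01% Tween 20.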

Rap guanine nucleotide exchange factor 3 (Homo sapiens), sequence (O95398 whole entry, looked up): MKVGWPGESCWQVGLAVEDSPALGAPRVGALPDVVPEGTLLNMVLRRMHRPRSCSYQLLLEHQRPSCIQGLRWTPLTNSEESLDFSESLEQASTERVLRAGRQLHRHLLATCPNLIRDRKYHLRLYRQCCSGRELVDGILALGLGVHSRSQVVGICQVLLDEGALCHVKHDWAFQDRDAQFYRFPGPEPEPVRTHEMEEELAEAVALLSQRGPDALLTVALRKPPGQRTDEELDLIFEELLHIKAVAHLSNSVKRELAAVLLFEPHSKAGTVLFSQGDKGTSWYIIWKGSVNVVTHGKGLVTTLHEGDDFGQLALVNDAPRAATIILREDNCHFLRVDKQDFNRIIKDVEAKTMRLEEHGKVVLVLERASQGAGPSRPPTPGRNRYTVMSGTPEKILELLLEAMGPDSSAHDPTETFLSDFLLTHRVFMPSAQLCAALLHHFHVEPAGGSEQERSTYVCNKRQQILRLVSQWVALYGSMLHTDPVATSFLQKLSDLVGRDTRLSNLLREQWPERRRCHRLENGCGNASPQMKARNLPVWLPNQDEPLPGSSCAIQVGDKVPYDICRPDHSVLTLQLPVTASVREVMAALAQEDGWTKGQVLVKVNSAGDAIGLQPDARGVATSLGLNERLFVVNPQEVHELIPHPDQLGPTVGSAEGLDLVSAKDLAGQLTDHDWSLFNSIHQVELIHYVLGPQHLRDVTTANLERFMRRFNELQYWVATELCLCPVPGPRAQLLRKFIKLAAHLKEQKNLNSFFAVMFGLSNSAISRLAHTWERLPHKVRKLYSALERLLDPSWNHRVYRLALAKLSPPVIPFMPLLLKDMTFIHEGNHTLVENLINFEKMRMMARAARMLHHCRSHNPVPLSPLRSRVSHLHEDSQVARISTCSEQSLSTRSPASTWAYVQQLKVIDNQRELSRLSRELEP
Rap guanine nucleotide exchange factor 4 (Homo sapiens), sequence (Q8WZA2 whole entry, looked up): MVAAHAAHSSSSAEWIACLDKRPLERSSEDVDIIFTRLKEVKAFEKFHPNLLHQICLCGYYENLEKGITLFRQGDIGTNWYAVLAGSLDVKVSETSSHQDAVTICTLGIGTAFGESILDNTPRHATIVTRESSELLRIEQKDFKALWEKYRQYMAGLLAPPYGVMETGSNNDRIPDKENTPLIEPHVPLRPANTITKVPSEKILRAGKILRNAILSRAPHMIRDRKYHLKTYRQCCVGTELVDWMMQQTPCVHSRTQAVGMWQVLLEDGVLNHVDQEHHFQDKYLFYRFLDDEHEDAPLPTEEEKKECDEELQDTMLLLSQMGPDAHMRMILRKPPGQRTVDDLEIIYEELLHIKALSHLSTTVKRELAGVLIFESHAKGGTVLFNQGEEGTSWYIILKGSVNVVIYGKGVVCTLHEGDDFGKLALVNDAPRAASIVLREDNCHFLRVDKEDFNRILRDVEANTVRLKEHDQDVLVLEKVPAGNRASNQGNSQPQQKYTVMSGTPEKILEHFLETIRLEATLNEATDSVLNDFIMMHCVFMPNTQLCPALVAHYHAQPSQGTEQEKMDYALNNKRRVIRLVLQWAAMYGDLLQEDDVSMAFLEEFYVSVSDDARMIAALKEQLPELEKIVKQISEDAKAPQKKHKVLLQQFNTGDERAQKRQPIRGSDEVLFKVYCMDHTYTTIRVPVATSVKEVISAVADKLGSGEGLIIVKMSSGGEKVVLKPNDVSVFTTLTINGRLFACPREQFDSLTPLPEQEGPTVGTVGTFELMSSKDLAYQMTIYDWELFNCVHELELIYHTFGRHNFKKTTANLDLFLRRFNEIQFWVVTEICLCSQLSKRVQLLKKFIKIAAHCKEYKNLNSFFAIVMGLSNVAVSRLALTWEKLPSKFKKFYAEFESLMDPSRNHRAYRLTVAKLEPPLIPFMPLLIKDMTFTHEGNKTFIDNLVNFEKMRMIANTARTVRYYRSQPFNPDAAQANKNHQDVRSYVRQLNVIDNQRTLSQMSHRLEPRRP
Cytochrome P450 1A2 (Homo sapiens), sequence (P05177 whole entry, looked up): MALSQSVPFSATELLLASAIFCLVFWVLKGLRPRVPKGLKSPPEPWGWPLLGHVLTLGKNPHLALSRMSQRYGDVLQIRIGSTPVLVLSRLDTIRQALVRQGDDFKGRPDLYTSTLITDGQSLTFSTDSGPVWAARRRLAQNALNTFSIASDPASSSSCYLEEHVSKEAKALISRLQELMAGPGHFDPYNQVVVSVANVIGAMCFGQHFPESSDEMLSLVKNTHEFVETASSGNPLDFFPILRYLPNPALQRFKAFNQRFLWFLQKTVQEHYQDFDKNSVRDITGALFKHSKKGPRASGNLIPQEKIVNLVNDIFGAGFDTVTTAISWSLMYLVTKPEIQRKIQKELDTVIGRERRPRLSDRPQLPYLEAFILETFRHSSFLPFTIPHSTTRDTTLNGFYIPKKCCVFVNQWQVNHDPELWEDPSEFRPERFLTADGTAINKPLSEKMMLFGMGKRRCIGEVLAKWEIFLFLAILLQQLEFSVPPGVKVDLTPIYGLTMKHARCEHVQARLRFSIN
3',5'-cyclic-AMP phosphodiesterase 4B (Homo sapiens), sequence (Q07343 whole entry, looked up): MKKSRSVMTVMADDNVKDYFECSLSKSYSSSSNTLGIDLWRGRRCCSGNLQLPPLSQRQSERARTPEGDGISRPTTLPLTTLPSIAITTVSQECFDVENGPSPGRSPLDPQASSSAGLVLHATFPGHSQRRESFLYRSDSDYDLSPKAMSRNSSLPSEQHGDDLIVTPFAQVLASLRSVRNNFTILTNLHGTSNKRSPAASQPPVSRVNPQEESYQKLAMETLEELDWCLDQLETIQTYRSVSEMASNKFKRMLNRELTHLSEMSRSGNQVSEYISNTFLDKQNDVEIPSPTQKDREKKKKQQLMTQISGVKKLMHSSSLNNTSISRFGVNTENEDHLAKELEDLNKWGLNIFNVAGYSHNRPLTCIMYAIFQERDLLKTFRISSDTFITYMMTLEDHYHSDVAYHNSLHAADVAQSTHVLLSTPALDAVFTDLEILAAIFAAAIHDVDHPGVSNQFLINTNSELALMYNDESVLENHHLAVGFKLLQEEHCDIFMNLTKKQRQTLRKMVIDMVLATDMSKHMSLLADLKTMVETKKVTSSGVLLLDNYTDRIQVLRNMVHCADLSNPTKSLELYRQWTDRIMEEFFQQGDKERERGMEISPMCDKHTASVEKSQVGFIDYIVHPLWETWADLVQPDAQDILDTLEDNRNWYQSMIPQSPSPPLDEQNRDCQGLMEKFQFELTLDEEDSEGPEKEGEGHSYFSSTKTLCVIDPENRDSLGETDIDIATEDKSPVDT
Tumor susceptibility gene 101 protein (Homo sapiens), sequence (Q99816 whole entry, looked up, the tested form may be a part): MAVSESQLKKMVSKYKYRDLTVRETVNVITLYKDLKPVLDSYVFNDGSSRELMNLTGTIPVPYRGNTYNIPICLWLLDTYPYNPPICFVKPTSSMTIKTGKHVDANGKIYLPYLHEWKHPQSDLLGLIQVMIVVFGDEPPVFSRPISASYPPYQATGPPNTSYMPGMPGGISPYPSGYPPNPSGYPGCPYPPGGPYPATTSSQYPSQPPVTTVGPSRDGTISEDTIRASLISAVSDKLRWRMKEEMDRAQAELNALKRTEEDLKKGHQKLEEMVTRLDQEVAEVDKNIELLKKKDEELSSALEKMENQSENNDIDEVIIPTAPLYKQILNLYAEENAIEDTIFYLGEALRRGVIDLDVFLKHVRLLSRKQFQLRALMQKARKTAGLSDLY
Cytochrome P450 3A4 (Homo sapiens), sequence (P08684 whole entry, looked up): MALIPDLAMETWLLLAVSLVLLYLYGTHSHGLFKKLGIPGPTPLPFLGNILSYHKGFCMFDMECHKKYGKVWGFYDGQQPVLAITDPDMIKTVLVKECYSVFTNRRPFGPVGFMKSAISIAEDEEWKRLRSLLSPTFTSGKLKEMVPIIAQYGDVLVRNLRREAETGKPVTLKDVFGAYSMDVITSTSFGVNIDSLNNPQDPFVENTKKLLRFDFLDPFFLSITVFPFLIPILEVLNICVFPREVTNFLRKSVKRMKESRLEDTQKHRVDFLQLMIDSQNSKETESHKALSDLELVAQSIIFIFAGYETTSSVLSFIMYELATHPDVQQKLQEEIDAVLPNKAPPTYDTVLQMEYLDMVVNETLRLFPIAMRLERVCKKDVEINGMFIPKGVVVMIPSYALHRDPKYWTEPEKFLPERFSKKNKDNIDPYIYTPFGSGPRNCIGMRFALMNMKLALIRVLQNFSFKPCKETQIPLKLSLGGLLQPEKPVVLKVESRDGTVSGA
Lysosomal acid glucosylceramidase (Homo sapiens), sequence (P04062 whole entry, looked up): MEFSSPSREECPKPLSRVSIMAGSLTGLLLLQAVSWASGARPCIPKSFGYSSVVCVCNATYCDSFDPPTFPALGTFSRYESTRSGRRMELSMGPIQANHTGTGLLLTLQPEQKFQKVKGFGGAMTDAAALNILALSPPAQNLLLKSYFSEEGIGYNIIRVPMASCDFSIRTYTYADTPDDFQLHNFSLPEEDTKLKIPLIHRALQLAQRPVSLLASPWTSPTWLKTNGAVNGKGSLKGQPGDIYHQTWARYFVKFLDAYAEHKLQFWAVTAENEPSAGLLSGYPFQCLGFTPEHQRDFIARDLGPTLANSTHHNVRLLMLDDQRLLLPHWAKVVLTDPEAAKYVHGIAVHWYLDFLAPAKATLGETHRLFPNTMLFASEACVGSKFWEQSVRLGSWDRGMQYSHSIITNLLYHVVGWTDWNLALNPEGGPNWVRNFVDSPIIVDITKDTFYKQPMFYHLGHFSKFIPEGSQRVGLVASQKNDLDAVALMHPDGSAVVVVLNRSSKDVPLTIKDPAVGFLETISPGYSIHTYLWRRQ

For `COC(=O)c1cc2oc(C)cc2n1Cc1ccc(C)cc1`, the Potency [1] was “inactive”, the Potency [2] was “inactive” and the Potency [3] was “inactive”. For the same molecule, the Potency [4] was “inactive”.
In the case of `CCOC(=O)c1cc(C)sc1NC(=O)CSC1=NCCS1`, the Potency [1] is reported as “inactive”, the Potency [5] is reported as “inactive” and the Potency [3] is reported as “inactive”.
In the case of `Brc1ccccc1Cn1c(-c2cncs2)nc2ccccc21`, the Potency [1] is reported as “inactive”, the Potency [2] is reported as “inactive” and the Potency [3] is reported as “inactive”.
In the case of `COc1ccc(Oc2ncc3nc(C)c(=O)n(Cc4cccs4)c3n2)cc1`, the Potency [6] is reported as greater than 11.4 µM, the activity change, negative = inhibition [7] is reported as 4.45% and the Potency [8] is reported as 10 µM (active). For the same molecule, the activity change, negative = inhibition [9] was -5.89%, the outcome [10] was “inactive” and the Potency [11] was “inactive”. For the same molecule, the Potency [12] was “inactive”, the outcome [13] was “inactive” and the activation [14] was -21.2%. The Potency [1] was “inactive” and the Potency [2] was “inactive”.
For `CCSc1nnc(-c2sc3nnc(-c4ccccc4)c(-c4ccccc4)c3c2N)o1`, the Potency [15] was 25.9 µM (active), the Potency [1] was “inactive” and the Potency [2] was 112 µM (active). For the same molecule, the Potency [3] was “inactive”.
In the case of `COc1ccc2c(c1)CCC1C2=NN(/C(C)=C/C(C)=O)C1c1cccc(F)c1` (stereo not given), the Potency [1] is reported as “inactive”, the Potency [5] is reported as 84.9 µM (active) and the Potency [3] is reported as “inactive”.
With `CC(C)N1CCc2c(sc(NC(=O)c3ccc(C(=O)c4ccccc4)cc3)c2C(N)=O)C1` the Potency [1] was “inactive”, the Potency [5] was “inactive” and the Potency [3] was “inactive”.
With `O=C1CSC(c2ccc(Cl)c(Cl)c2)N1c1nccs1` (stereo not given) the Potency [1] was “inactive”, the Potency [2] was “inactive” and the Potency [3] was “inactive”.
In the case of `Cc1cc([N+](=O)[O-])c2[nH]c(C(=O)N/N=C/c3ccccc3C(=O)O)c(-c3ccccc3)c2c1`, the Potency [1] is reported as 67.5 µM (active), the Potency [2] is reported as “inactive” and the Potency [4] is reported as “inactive”.
For `CN(C(=O)c1cc2c(cc1Br)OCO2)c1cccc2ccccc12`, the Potency [1] was “inactive”, the Potency [5] was “inactive” and the Potency [3] was “inactive”.
With `CCN(CC)c1ccc(C=C2SC(=S)NC2=O)cc1` the Potency [1] was “inactive”, the Potency [5] was 84.9 µM (active) and the Potency [3] was “inactive”.
For `COc1cccc(C(=O)c2sc3nc(-c4ccccc4)cc(C(F)(F)F)c3c2N)c1`, the Potency [1] was “inactive”, the Potency [2] was “inactive” and the Potency [3] was “inactive”. For the same molecule, the Potency [4] was 56.2 µM (active).
In the case of `COc1ccc2c(c1)C(=O)CCC2c1ccccc1` (stereo not given), the Potency [1] is reported as “inactive”, the Potency [5] is reported as “inactive” and the Potency [3] is reported as “inactive”.
For `CCCN(CCC)c1ccc(/C=C/c2ccnc3ccccc23)cc1`, the Potency [1] was “inactive” and the Potency [5] was “inactive”.
In the case of `CCN(CC)c1ccc2cc(C(=O)NNC(=O)c3ccc(S(=O)(=O)N4CCCCC4)cc3)c(=O)oc2c1`, the Potency [1] is reported as “inactive”, the Potency [2] is reported as 112 µM (active) and the Potency [3] is reported as “inactive”. For the same molecule, the Potency [4] was “inactive”.
With `COc1ccc(NC(=O)c2csc3c2CCCCC3)c(OC)c1` the Potency [1] was “inactive”, the Potency [2] was “inactive” and the Potency [3] was “inactive”. The Potency [4] was “inactive”.
